# CIT2-GFP yeast – modulators of TOR pathway CIT2-GFP in S. cerevisiae; S. cerevisiae CIT2-GFP strain, flow cytometry, 3 h; 100 means same as DMSO wells; GFP response vs DMSO, % at 10 µM; 320,000 compounds, 0.065% hits; AID 2029;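 active = GFP response relative to DMSO above a set limit, near the screen mean plus 3 SD, cut at about 150% in these data; inconclusive = Fewer than 70 cells measured for a yeast strain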;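 also: ratio of well median GFP fluorescence to mean of DMSO wells on the plate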
# LAP4 TOR yeast – modulators of TOR pathway LAP4-GFP in S. cerevisiae | S. cerevisiae LAP4-GFP multiplex, flow cytometry GFP, 3 h; median GFP as percent of DMSO wells | GFP response vs DMSO, % at 10 µM | 320,000 compounds, 0.34% hits | AID 2023;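 active = GFP response vs DMSO above a set limit, about the screen mean plus 3 SD, cut at about 150% in these data; inconclusive = under 70 cell events counted for the yeast strain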
# RPL19A TOR yeast – yeast TOR pathway RPL19A-GFP modulation | S. cerevisiae RPL19A-GFP strain, flow cytometry, 3 h; active compounds read low | percent response vs DMSO, % at 10 µM | 330,000 compounds, 0.3% hits | AID 2025;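 active = percent response vs DMSO below 50%; inconclusive = fewer than 70 events counted for the yeast strain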;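 also: median channel GFP fluorescence of the barcoded RPL19A-GFP strain; ratio of sample median GFP to plate DMSO average so 100% = DMSO; lower means less RPL19A-GFP as with rapamycin TOR inhibition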
# AGP1-GFP MLPCN – yeast TOR pathway AGP1-GFP modulation; 320,000 compounds, 0.02% hits; GFP response vs DMSO, % at 10 µM; S. cerevisiae AGP1-GFP multiplex flow cytometry, 3 h; GFP as percent of DMSO wells; AID 2066;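 active = GFP response relative to DMSO above a set limit, near screen average plus 3 SD, cut at about 150% in these data; inconclusive = fewer than 70 cells counted for the yeast strain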;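 also: median GFP channel fluorescence of the gated AGP1 strain per well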
# MEP2 TOR yeast – modulators of TOR pathway MEP2-GFP in S. cerevisiae; 330,000 compounds, 0.51% hits; GFP response vs DMSO, % at 10 µM; S. cerevisiae MEP2-GFP strain, flow cytometry GFP, 3 h; 100% = DMSO control level;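 active = GFP response versus DMSO above a set limit, roughly screen mean plus 3 SD, cut at about 180% in these data; inconclusive = fewer than 70 cells counted for a yeast strain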;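 also: median GFP fluorescence of the barcode-gated MEP2-GFP cells per well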
# An asterisk follows results filed as active; ? = inconclusive; · = no result given; ! = a repeat was not active; [ ] = another dose, or the depositor's remark. An excerpt weighted towards active compounds, which were near 0.93% of everything screened.
SMILES,CIT2-GFP yeast,LAP4 TOR yeast,RPL19A TOR yeast,AGP1-GFP MLPCN,MEP2 TOR yeast
O=C(OCCCOC(=O)c1ccc(Br)o1)c1ccc(Br)o1,78.5,158.2*,100.9,107.6,107.3
O=C(COC(=O)C1CCN(c2ccc(C(F)(F)F)cn2)CC1)Nc1cccc(F)c1,86.6,151.8*,96.6,94.5,101.1
O=C1C(=O)N(Cc2ccccc2)C(c2cccc(O)c2)/C1=C(\O)c1ccc2c(c1)OCCO2 (stereo unspecified),109.6,95.4,46.3*,79.7,148.5
Cc1ccc(-n2nc3c(c2NC(=O)C2CC2)CS(=O)(=O)C3)cc1,93.7,97.9,96.1,96.2,94.6
CN(C(=O)COC(=O)C1CSC2(C)CCC(=O)N12)c1ccccc1 (stereo unspecified),73.9,88.8,82.1,82.3,85.2
O=C(c1cc(F)ccc1F)N1CCC(N2CCC(C(=O)N3CCCC3)CC2)CC1,?,84.1,37.0*[may fluoresce violet],14.4,114.8
Cc1ccc(C(=O)NC(c2ccccc2)C(Cl)Cl)cc1 (stereo unspecified),104.7,102.9,103.0,112.9,110.6
Cc1ccc(NC(=S)N/N=C/c2c(C)[nH]c3ccccc23)cc1,120.0,183.8*,67.4,63.9,96.1
Cc1cnc(C(=O)N2CCN(S(=O)(=O)c3cccc(Br)c3)CC2)cn1,105.0,91.7,98.3,97.5,101.5
O=C1CN(C(=O)N[C@@H](Cc2ccccc2)C(=O)N[C@H](Cc2ccccc2)C(=O)O)c2ccccc2N1,?,85.6,14.0*[may fluoresce violet],?,241.5*[may fluoresce violet]
CCOc1ccc(NC(=O)Cn2c(=O)n(CCCC(=O)NC3CCN(Cc4ccccc4)CC3)c(=O)c3ccccc32)cc1,101.5,105.1,100.9,102.3,105.5
CCn1c(=O)cc(OCC(=O)NCc2cccnc2)c2ccccc21,?,76.5,18.4*[may fluoresce violet],?,240.2*[may fluoresce violet]
Cc1c(NC(=O)c2cc3nc(-c4ccc(Cl)cc4)cc(C(F)(F)F)n3n2)c(=O)n(-c2ccccc2)n1C,94.2,74.2,46.4*[may fluoresce violet],105.1,98.8
CC(=O)OCC1=C(C(=O)O)N2C(=O)[C@@H](NC(=O)Cc3cccs3)[C@H]2SC1,?,112.7,15.9*[may fluoresce violet],?,328.7*[may fluoresce violet]
O=C(NNc1ccccc1[N+](=O)[O-])Nc1ccc(Cl)c(Cl)c1,94.7,86.3,98.5,95.5,89.7
Cc1ccc(CNC(=O)CCc2nnc(Cc3ccc(-c4ccccc4)cc3)o2)o1,101.1,106.4,93.2,98.7,100.6
CCOC(=O)N1CCN(C(=O)CSc2ccc(-c3ccc(OC)c(OC)c3)nn2)CC1,97.8,102.7,100.6,105.2,94.9
Cc1c(C(=O)OCC(C)(C)CN(C)C)oc2ccccc12,·,85.2,98.1,94.0,97.4
O=C(COC(=O)CSc1ccc(F)cc1)NC1CCCCCC1,112.6,129.1,93.8,119.8,128.4
COc1ccc(/C=C/C(=O)NC(=S)Nc2cc([N+](=O)[O-])ccc2O)cc1OC,99.4,92.9,107.8,94.5,107.6
CCOc1ccc2nc(NC(=O)CN3CCC(n4nnc5cc(F)ccc54)CC3)sc2c1,?,?,58.4,?,177.9*[may fluoresce violet]
Oc1c(C(c2cccs2)N2CCN(c3ccccc3)CC2)ccc2cccnc12 (stereo unspecified),87.8,208.6*,107.9,87.1,95.5
COc1ccc(OCc2nnc(SCC(=O)Nc3ccc(C)cc3)o2)cc1,?,91.6,94.2,20.1,194.7*[may fluoresce violet]
COc1ccccc1N1CCN(C2CCCN(Cc3cc(F)cc(F)c3)C2)CC1 (stereo unspecified),92.1,87.8,94.0,154.0*,92.2
COCCNc1nc(C)cc(-c2cc(C(=O)NC3CCCC3)on2)n1,88.5,133.8,88.1,81.9,81.8
SMILES,CIT2-GFP yeast,LAP4 TOR yeast,RPL19A TOR yeast,AGP1-GFP MLPCN,MEP2 TOR yeast
O=c1ccc(C(F)(F)F)cn1Cc1cc(=O)n2cc(Br)ccc2n1,98.2,106.1,95.2,95.8,92.8
COc1ccc(OC)c(C2=Nn3c(nnc3-c3cc(OC)c(OC)c(OC)c3)SC2)c1,77.6,102.8,97.6,74.5,99.9
O=S(=O)(c1ccc(Cl)cc1)c1snnc1-c1ccccc1,106.8,165.0*,103.8,·,110.2
COc1cc(C(=O)NCc2nnc(SCC(=O)Nc3cc(C)on3)o2)cc(OC)c1OC,93.9,89.7,95.2,94.5,92.1
O=C(c1ccccc1Cl)N1CCC(N2CCC(C(=O)N3CCCC3)CC2)CC1,93.0,85.1,97.1,95.8,97.6
CC(=O)OC1C(OC(C)=O)N(C(C)=O)C(=O)N1C(C)=O (stereo unspecified),?,76.2,18.7*[may fluoresce violet],?,200.2*[may fluoresce violet]
Oc1c(C(c2ccccn2)N2CCC(Cc3ccccc3)CC2)cc(Cl)c2cccnc12 (stereo unspecified),?,168.8*[may fluoresce violet],45.2*[may fluoresce violet],?,298.8*[may fluoresce violet]
COc1cc(/C=C2\C(=N)N3N=C(S(C)(=O)=O)SC3=NC2=O)ccc1OS(=O)(=O)c1ccccc1,?,79.5,17.6*[may fluoresce violet],?,142.3
Cc1nc(SCC(=O)NCc2ccco2)c2c3c(sc2n1)CCCC3,?,106.0,55.5,38.5,182.9*[may fluoresce violet]
Cc1ccc(-n2nnnc2C(Cl)(Cl)c2nnnn2-c2ccc(C)cc2)cc1,106.2,167.9*,98.5,92.8,97.9
Cc1cccc(C)c1NC(=O)CSc1nc(C)c(CC(=O)c2ccc(Br)cc2)c(C)c1C#N,?,65.6,66.7,23.1,228.0*[may fluoresce violet]
COc1ccc(-c2csc(N(Cc3ccccc3)C(=O)COc3ccc(Cl)cc3)n2)cc1,?,126.7,13.4*[may fluoresce violet],?,259.8*[may fluoresce violet]
O=C(OC1CCOC1=O)c1ccc(S(=O)(=O)N2CCCCCC2)cc1 (stereo unspecified),?,74.5,62.9,?,177.9*[may fluoresce violet]
CCCCS(=O)(=O)/C=C\C1C2C=CC(C2)C1S(=O)(=O)CCCC (stereo unspecified),113.7,114.6,105.7,·,108.0
Cc1ccc2nc(NCc3ccc(F)cc3)c3nncn3c2c1,92.3,111.5,31.6*,90.0,152.3
CC(Oc1ccccc1C(N)=O)C(=O)Nc1ccc(S(=O)(=O)N2CCCC2)cc1 (stereo unspecified),102.3,109.1,100.7,107.7,108.2
CCNS(=O)(=O)c1ccc(CCC(=O)N2CCCC2)cc1,100.3,83.8,102.0,95.8,95.2
CC1=NN(c2ccccc2)C(=O)/C1=C/c1cccc(C)c1,100.0,101.4,106.6,93.2,101.0
Cc1[nH][nH]c(=O)c1C(c1ccc(N(C)C)c(Br)c1)c1c(C)[nH][nH]c1=O,73.3,172.2*,92.3,94.2,98.7
CCN(CC)CCn1c(N)nc2ccccc21,?,71.0,88.6,27.4,317.2*[may fluoresce violet]
CCS(=O)(=O)C1=NN2C(=N)/C(=C\c3ccc(OS(=O)(=O)c4ccccc4)c(OC)c3)C(=O)N=C2S1,95.3,93.2,102.0,98.3,93.3
CCCC[C@@H]1C=C(C(=O)O)[C@H](c2ccc(Br)cc2)N1S(=O)(=O)c1ccc(C)cc1,87.2,106.4,105.5,104.0,98.5
O=C(CSc1nc(C2CC2)nc2sc3c(c12)CCCC3)NCc1ccco1,108.2,105.0,100.4,110.8,109.1
Cn1c(CSc2nc3ccccc3s2)nnc1SCC(=O)NCc1cccnc1,?,118.7,42.5*[may fluoresce violet],?,588.4*[may fluoresce violet]
COc1ccc(Cl)cc1NS(=O)(=O)c1ccc(OC)c(OC)c1,?,101.1,19.5*[may fluoresce violet],?,208.7*[may fluoresce violet]
